Compound activity from PubChem.
Pf Dd2 inh = Plasmodium falciparum Dd2 growth inhibition; actives 4.3% (n = 120,000); P. falciparum Dd2 growth, SYBR Green, 72 h; Potency, µM (titrated, usually from 28.9 µM), hits mostly inhibitors; active = well fitted inhibition curve with a large enough effect; note: nearly all actives have a fitted effect of over 65% in size
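Readout: SYBR Green fluorescence, 485 nm excitation, 535 nm emission, after ~16 h lysis at 37C. Before that, Dd2-infected red cells (2.5% hematocrit) grew 72 h with compound, 29 uM top final concentration.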
Each line names hits and unclear results; the compound was inactive in the other large screens; ! = a repeat was not active. The entries come from a sample that favours hits as a whole.

COc1cccc(C(=O)N2CC(c3nnc(C(C)C)o3)C3(CCOCC3)C2)c1OC (stereo unspecified)	none
CCC(=O)N1CCN(C2CCN(Cc3cccnc3)C2=O)CC1 (stereo unspecified)	none
O=C(CCC1CCN(C(=O)c2ccccc2)CC1)Nc1ccccc1	none
CC(C)(C)OC(=O)N1CC(NCc2ccc(C(F)(F)F)cc2)C1	none
CCOC(=O)C1=C(C)N=C2SC=C(CC(=O)Nc3ccc(OC)cc3)N2C1c1cccc(OC)c1 (stereo unspecified)	none
COc1ccc(C(=O)N[C@@H]2CN(C3CCOCC3)C[C@H]2CN(C)C)c(C)c1	none
Cc1ccc(-c2cccc(CN3C4CCC3CN(C(C)C)C4)c2)c(C)c1	Pf Dd2 inh 10µM
O=C(c1ccco1)N1CCN(C(=O)N2CC3CC(C2)[C@H]2CCCC(=O)N2C3)CC1 (stereo partly specified)	none
COc1ccc(N2CCN(CCCNC(=O)Nc3ccccc3)CC2)cc1	none
CC(C)c1cc(C(=O)N2CCCC(c3ccccc3)(c3ccccc3)C2)n(C)n1	Pf Dd2 inh 3.2µM
O=C1NC2(CCN(Cc3ccc(OC(F)(F)F)cc3)CC2)COc2ccccc21	Pf Dd2 inh 2.24µM
CCN1CCN(C(=O)Cn2ncc3c4ccccc4n(Cc4c(C)cc(C)cc4C)c3c2=O)CC1	Pf Dd2 inh 12.6µM
O=C(NCC1CN(Cc2ccncc2Cl)CC12CN(c1ccccc1)C2)c1ccccc1 (stereo unspecified)	none
CCOc1ccc(NS(=O)(=O)c2cc(Br)cc3c2N(C(=O)C2CC2)CC3)cc1	none
O=C1NCCCCCN(C(=O)NC2CCCCC2)[C@@H]2C[C@@H](C(=O)N3CCc4ccccc4C3)C[C@H]12	Pf Dd2 inh 8.91µM
CC(C)CC(=O)N1[C@@H]2CC[C@H]1CC(NC(=O)c1ccc(F)cc1)C2 (stereo partly specified)	none
Cc1c(Cl)cccc1-n1ncc(C(=O)N2CCOCC2)c1C1CCN(C(=O)OC(C)(C)C)CC1	none
CN1Cc2nc(Nc3ccccc3F)ccc2OCC1=O	none
COc1cccc(C(=O)Nc2ccc(NC(=O)c3ccc(C(C)(C)C)cc3)cc2)c1	none
Nc1ncccc1CN1CCN(C(=O)CO)CC(C(=O)O)C1 (stereo unspecified)	none
O=C(Cc1cccc(Cl)c1)NCc1c[nH]c2ncccc12	none
O=C(c1cncc(Br)c1)N1CCC(n2c(=O)[nH]c3ccccc32)CC1	none
Cc1ccc(-c2c3c(=O)n(C)c(=O)n(C)c3c3c(-c4cccc(C)c4)nc4ccccc4n23)cc1	none
Clc1ccc2nc(N3CCC(NCCc4cccnc4)CC3)sc2c1	Pf Dd2 inh 11µM
CN(CC1CCOC1)C(=O)C1CCCC1 (stereo unspecified)	none
Cc1cccc(S(=O)(=O)c2cn(C)c3cc(N4CCCCCC4)c(F)cc3c2=O)c1	none
COc1c(Cl)cc(Cl)cc1/C=C(\C#N)c1nc2ccccc2[nH]1	Pf Dd2 inh 5.62µM
COc1ccccc1N1CCCc2ncc(C(=O)N3CCCC[C@@H]3Cc3ccccc3)cc21	Pf Dd2 inh 4.47µM
N#Cc1ccc(CN2CCCCCCNC(=O)[C@@H]3C[C@@H](C(=O)N4CCc5ccccc5C4)C[C@@H]32)cc1	Pf Dd2 inh 2.8µM
COc1ccc(N2CCN(C(=O)c3oc4ccccc4c3NC(=O)c3ccccc3OC)CC2)cc1	none
CCOC(=O)c1c(C)oc2nc(C)nc(NCCCN3CCN(c4cc(Cl)ccc4C)CC3)c12	none
CN(C)C(=O)N1CCN(c2cc(Cl)ncn2)C(=O)C1	none
CC(O)c1cc2n(n1)CCN(CCS(=O)(=O)c1ccccc1)C2 (stereo unspecified)	none
OC[C@@H]1CN(Cc2ccco2)C[C@H]1c1ccccn1	none
O=C(c1cc(F)c(F)c(F)c1)N1CCC2(CCCNC2)C1 (stereo unspecified)	none
CCOc1ccc(-n2nc3ccc(NC(=O)c4ccc(C)cc4C)cc3n2)cc1	none
COCc1nc2nc(-c3ccccc3)c(-c3cccnc3)cc2n1C	none
COc1ccc(C)cc1NC(=O)C1CC(=O)N(c2n[nH]c3ccccc23)C1 (stereo unspecified)	none
c1ccc(OCc2noc(-c3ccc(NC4CCSC4)nc3)n2)cc1 (stereo unspecified)	Pf Dd2 inh 10µM
CC(C)(C)c1cc(C(=O)NCCc2ccc(Cl)cc2)nn2cccc12	none
O=C(Nc1c(C(=O)N2CCN(c3ccccc3F)CC2)oc2ccccc12)c1ccccc1F	none
CCn1ccc(C(=O)N2C[C@@H](COC)[C@H](c3nc(C4CC4)no3)C2)n1	none
CCOC(=O)c1ccc(N2C(=O)c3[nH]nc(-c4ccc(OC)cc4)c3C2c2ccccc2Cl)cc1 (stereo unspecified)	none
COC[C@@H]1CN(C(=O)c2nn(C)c3ccccc23)C[C@H]1C(N)=O	none
COC(=O)CNC(=O)N1CCC2(CC1)CC(N(Cc1ccc(F)cc1)C1CC1)CCO2 (stereo unspecified)	none
COCCC1(NC(=O)C2CCOCC2)CCN(C(=O)CCc2ccc(OC)cc2)CC1	none
CNC(=O)CCn1ncc2cc(OC3CCc4cccc(-c5cccnc5)c43)ccc21 (stereo unspecified)	none
Cn1cccc1CN1CC2(C1)NC(=O)c1ccccc1O2	none
CC1=C(C(N)=O)C(c2cccc(C)c2)n2nc(-c3ccc(Cl)cc3)nc2N1 (stereo unspecified)	none
O=C(NCc1cccnc1)c1nc(-c2ccc(F)cc2)c2cnccn12	none
CN1CCC(NCc2nc3c(n2Cc2ccccc2)C(=O)N(CCOc2ccccc2)CCN3)CC1	none
CCCNC(=O)c1c(NC(=O)c2ccccc2)sc2c1CCC(C(C)(C)C)C2 (stereo unspecified)	Pf Dd2 inh 11µM
COc1cccc(CN2C(=O)OC3(CCN(Cc4ccncc4)CC3)C2(C)c2cccnc2)c1 (stereo unspecified)	none
COc1ccc(C)cc1NC(=O)N1CC2CC(C1)[C@H]1CCCC(=O)N1C2 (stereo partly specified)	none
COCCNC(=O)c1ccc2c(c1)N(C)C(CC(=O)N(C)CC(C)C)CO2 (stereo unspecified)	none
CC(C)NC(=O)C(C)[C@@H]1CC[C@@]2(C)CC[C@H](NC(=O)CC(C)(C)C)[C@@H](C)[C@@H]2[C@H]1O (stereo partly specified)	Pf Dd2 inh 6.3µM
CCC(=O)Nc1cccc(C2OC(=O)N(Cc3ccc(C)cc3)C2C(=O)NCC2CC2)c1 (stereo unspecified)	none
Cc1ccc(C)c(Cn2c3ccccc3c3cnn(CC(=O)N4CCCCC4)c(=O)c32)c1	none
Cc1nc(C)c(C(=O)N2CCCC2c2nc(CCOCC3CCCC3)no2)s1 (stereo unspecified)	none
CN1CCC2(CC1)CC(=O)N(CC(=O)N(C)CCc1cnn(C)c1)C2	none
O=C(c1ccccc1)N1CCC2(C1)C(=NC1CCCC1)NC(=O)N2c1cc(F)cc(F)c1 (stereo unspecified)	none
Cc1cc(-c2nc3ncccc3[nH]2)c(C)[nH]1	Pf Dd2 inh 28µM!
CCCn1ccc2oc(C)c(C(=O)N3CCN(c4ccc(OC)cc4)CC3)c2c1=O	none
COc1ccc(NC(=O)C2(C)CCCc3cnc(Nc4cccnc4)nc32)cc1 (stereo unspecified)	none
C[C@@H](NS(C)(=O)=O)c1onc(-c2cccnc2)c1C(=O)O	none
COc1ccc(NC(=O)N2CCc3c([nH]c4ccc(OC)cc34)C2c2ccc(OC)cc2)cc1 (stereo unspecified)	Pf Dd2 inh 4.5µM
Cc1ccc(NC(=O)N2CCC(CCNC(=O)Cc3cccc(F)c3)CC2)cc1	none
Cc1cc(C)cc(-n2c(SCC(=O)Nc3ccc4c(c3)OCCO4)nc3c([nH]c4ccccc43)c2=O)c1	none
COc1ccc(-n2nc(C)c([C@@H]3C=C[C@@H](NC(=O)NC4CCCCC4)C3)c2C)cc1	Pf Dd2 inh 16µM
Cc1cc(C)cc(-n2c(SCC(=O)N3CCCC3)nc3c([nH]c4ccccc43)c2=O)c1	none
